Compound activity: PubChem, National Center for Advancing Translational Sciences (NCATS)
Compounds with a hit are over-represented: about 10% of the library has one in this group of screens.
12-hLO inh – qHTS Assay for Inhibitors of 12-hLO (12-human lipoxygenase); Polyunsaturated fatty acid lipoxygenase ALOX12 (Homo sapiens), P18054; purified 12-hLO, xylenol orange hydroperoxide absorbance; Potency, µM (series often up to 57.1 µM), for inactives: at the highest dose activity change, negative = inhibition, usual class: inhibitors; 150,000 compounds, 0.12% hits; AID 1452, 2008; active = well fitted inhibition curve with a large enough effect; inconclusive = small, poorly fitted or top-dose-only effect; also: potency is read from the fitted curve at half-maximal effect; nearly all actives have a fitted effect of over 55% in size
Target sequence (P18054 whole entry, looked up): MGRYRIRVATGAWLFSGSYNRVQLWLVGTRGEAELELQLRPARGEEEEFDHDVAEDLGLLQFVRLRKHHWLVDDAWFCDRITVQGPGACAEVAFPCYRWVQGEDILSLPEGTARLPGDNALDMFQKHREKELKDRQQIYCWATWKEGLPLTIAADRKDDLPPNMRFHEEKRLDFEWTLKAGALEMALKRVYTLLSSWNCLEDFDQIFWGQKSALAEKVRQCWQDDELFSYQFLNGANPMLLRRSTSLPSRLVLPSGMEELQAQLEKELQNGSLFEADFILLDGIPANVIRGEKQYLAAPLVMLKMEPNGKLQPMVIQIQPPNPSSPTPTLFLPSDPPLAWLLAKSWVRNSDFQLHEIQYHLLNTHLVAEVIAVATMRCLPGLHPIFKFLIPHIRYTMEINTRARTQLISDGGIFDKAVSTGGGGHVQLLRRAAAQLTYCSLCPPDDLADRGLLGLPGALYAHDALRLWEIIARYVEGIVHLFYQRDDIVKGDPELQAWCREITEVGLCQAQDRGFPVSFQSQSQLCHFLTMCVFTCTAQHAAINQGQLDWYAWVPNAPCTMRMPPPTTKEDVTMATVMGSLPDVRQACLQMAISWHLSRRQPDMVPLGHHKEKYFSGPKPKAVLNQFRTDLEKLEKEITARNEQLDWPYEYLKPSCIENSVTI
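Hydroperoxide formation by human 12-lipoxygenase from 40 uM arachidonic acid was followed colorimetrically via ferric-xylenol orange complex, using the 573/405 nm absorbance ratio. Enzyme concentration was 150 nM, with 30 min reaction at room temperature.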
PNC inhibitor – High Content Assay for Compounds that inhibit the Assembly of the Perinucleolar Compartment. PC3M PTB-GFP, PNC prevalence imaging, 16 h; stronger effect = lower value. activity change (PNC), negative = inhibition, % at 10 µM. 140,000 compounds, 3.1% hits;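 active = readout at or below -70, meaning at least 70% loss of cells showing the perinucleolar compartment, a nuclear body marking cancer cells; inconclusive = readout between -30 and a set limit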;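 also: plate controls were DMSO wells for no effect and camptothecin positive control wells for full effect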
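PC3M cells stably expressing PTB-GFP, 750–1000 cells/well, treated 16 h at 37 °C with compound (23 nl of library stock), in duplicate. After paraformaldehyde fixation and Hoechst stain, imaged at 20x; PNC prevalence scored by image analysis.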
ALDH1A1 inh – qHTS Assay for Inhibitors of Aldehyde Dehydrogenase 1 (ALDH1A1). Aldehyde dehydrogenase 1A1 (Homo sapiens), P00352. Purified ALDH1A1, NADH fluorescence, propionaldehyde substrate. Potency, µM (highest dose often 75.3 µM), inactives show at the highest dose activity, negative = inhibition, usual class: inhibitors. 220,000 compounds, 7.3% hits. AID 1030, 2008;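 also: potency is read from the fitted curve at half-maximal effect; plate controls were no enzyme wells and a reference inhibitor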
HPGD block – qHTS Assay for Inhibitors of HPGD (15-Hydroxyprostaglandin Dehydrogenase); purified HPGD, NADH fluorescence kinetic, PGE2 substrate; Potency, µM, without a hit: top-dose activity change, negative = inhibition, actives largely listed as inhibitors; 150,000 compounds, 4.3% hits; also: potency is read from the fitted curve at half-maximal effect
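NADH formation kinetics: reaction with 30 uM PGE2 and 1 mM NAD+ (final), 20 nM enzyme, Tris-HCl pH 8 with Tween 20, after 15 min compound preincubation at room temperature. Fluorescence change, last versus first of five reads.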
Lamin A splicing – qHTS Assay for Modulators of Lamin A Splicing. HeLa LMNA splicing GFP/RFP minigene ratio, 48 h. Potency, µM (doses to about 46.1 µM), for inactives: at the highest dose ratio change, negative = inhibition, actives largely listed as inhibitors. 200,000 compounds, 0.01% hits. AID 1487, 2009; active = well fitted inhibition curve with a large enough effect in the signal ratio, with a control signal flat, not every such curve was filed as active; inconclusive = small, poorly fitted or top-dose-only effect, or effect the other way, or a change in a side signal; the % refers to the signal ratio; also: potency is read from the fitted curve at half-maximal effect
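S3 HeLa stable clones carrying a lamin A-EGFP splicing minigene plus DsRed2 were seeded at 600 cells/well in Opti-MEM with 2% FBS, pin-dosed and incubated 48 h at 37°C. Acumen cytometry (488 nm) gave the GFP/RFP total-intensity ratio.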
An asterisk follows results filed as active; ? = inconclusive; / = no result given; [ ] = dose if it differs, or a comment. Unless noted, calls follow the shape of the dose curve; as a rule, active = well fitted inhibition curve with a large enough effect (not every such curve was filed as active); inconclusive = small, poorly fitted or top-dose-only effect, or another doubt; inactive = no such curve, though single readings can be large or run the other way. Unless noted, % is scaled to controls: 0 for no effect and ±100 for the full control effect.

SMILES | 12-hLO inh | PNC inhibitor | ALDH1A1 inh | HPGD block | Lamin A splicing
Cc1ccc(NC(=O)COC(=O)c2cc(Cl)cc(Cl)c2)c(Br)c1 | -2% | -21 | 15% | -6% | 6%
Cc1ccccc1NS(=O)(=O)c1ccc(Cl)cc1 | / | / | ? | / | -1%[46 µM]
Cc1ccccc1N1CC(C(=O)Nc2nnc(SCC(=O)Nc3nccs3)s2)CC1=O (stereo not drawn) | -2% | 4 | 16µM* | -29% | ?
COc1ccc(NS(=O)(=O)c2cc(Br)cc3c2N(C(=O)C2CC2)CC3)cc1OC | / | / | / | / | -10%[46 µM]
C=CCn1c(-c2cccc(OCC)c2)n[nH]c1=S | / | / | -4% | / | /
Cc1ccc(C)n1-c1sc2c(c1C#N)CCC(C)C2 (stereo not drawn) | ? | -9 | 25µM* | -26% | ?
N#Cc1c(/N=C/c2cc3ccccc3s2)sc2c1CCC2 | 2% | ? | 25µM* | -17% | -8%
Cc1nc2ccccc2n1-c1ccccc1 | -6% | ? | 9% | -14% | -3%
COc1ccc(C(=O)N2CCC[C@@]3(CCN(Cc4ccc(C#N)cc4)C3)C2)cc1 | -1% | / | ? | 16µM* | /
O=C(Nc1nnc(-c2ccco2)s1)c1ccccc1 | -1% | 34 | 25µM* | -25% | 0%
Cc1ccc(S(=O)(=O)NCC(=O)OCc2ccccc2)cc1 | / | / | -3% | / | -4%[46 µM]
O=C(NCC1CCCO1)c1cc(C(=O)C2CCCCC2)c[nH]1 (stereo not drawn) | / | / | -1% | / | ?
Cc1ccc(NC(=O)C(c2ccccc2)N2Cc3ccccc3C2=O)cc1Cl (stereo not drawn) | / | / | / | / | 13%[46 µM]
O=C(NCC1CCCO1)c1ccc2c(=O)n(Cc3ccco3)c(SCC(=O)N3CCCC3)nc2c1 (stereo not drawn) | 4% | 39 | ? | ? | 3%
Cc1ccc2c(c1)C(=O)C(=O)N2CCOc1ccccc1 | / | / | 1.3µM* | / | ?
S=C1SCN(C2CCCCCCCCCCC2)CN1C1CCCCCCCCCCC1 | 2%[11.4 µM] | / | 0%[13.5 µM] | -5% | /
CCOC(=O)Nc1sc2c(c1C(=O)OCC)CCC2 | -3% | 13 | ? | -20% | 0%
Cc1ccc(C)c(C(=O)COc2ncnc3ccccc23)c1 | / | / | -7% | / | /
CCN1C(C)=C(C(=O)OC)C(c2ccccc2)N2C(=O)[C@](O)(C(=O)OC)CC(C(C)=O)=C12 (stereo partly drawn) | / | / | -1%[13.5 µM] | / | /
O=C(NCCCO)c1ccc(CSc2nc3ccccc3[nH]2)cc1 | / | / | -11% | / | -1%[46 µM]
COc1ccc(CNC(=O)Cc2c(C(=O)O)c(C)cn2C)cc1 | / | / | / | / | -13%[46 µM]
CCCCn1c(SCC(=O)N2CCN(c3ccccc3)CC2)nc2ccsc2c1=O | -12% | -112* | ? | / | ?
CCc1nc(C)ccc1OCC(=O)N1CCc2c([nH]c3ccccc23)C1c1ccccn1 (stereo not drawn) | / | / | 0% | / | -1%[46 µM]
Cc1ccc(N2C(=O)[C@@H]3C(c4ccc(F)cc4)=NO[C@@H]3C2=O)cc1 | -1% | -95* | 7% | -3% | 2%
Cc1occc1C(=O)Nc1cccc(C(=O)NCc2ccccc2)c1 | 2% | -29 | ? | 22µM* | 2%
SMILES | 12-hLO inh | PNC inhibitor | ALDH1A1 inh | HPGD block | Lamin A splicing
O=C(c1ccccc1)N(Cc1nc2ccccc2c(=O)[nH]1)C1CCCCC1 | / | / | 3.5µM* | / | -4%[46 µM]
COc1ccc(CCN2C(=O)CC(Cc3ccc(Br)cc3)C2=O)cc1OC (stereo not drawn) | -5% | 9 | 5% | -1% | ?
CCNc1ncc2nc(-c3ccc(OC)cc3)c(=O)n(-c3ccc(OC)cc3)c2n1 | 2% | / | ? | ? | /
Cc1noc(C)c1C(=O)N1CCC2(CC1)CCN(c1ccccn1)CC2 | 0% | / | ? | ? | /
O=C(OCC(=O)N1CCN(C(=O)c2ccco2)CC1)c1sc2cc(F)ccc2c1Cl | 5% | -3 | 28µM* | -23% | -5%
Cc1cc(C)nc(NS(=O)(=O)c2ccc(NC(=O)c3ccc4c(c3)OCO4)cc2)n1 | -2% | -26 | 25µM* | ? | 5%
Cc1ccc(NC(=S)Nc2cccc3cnccc23)cc1 | / | / | 13µM* | / | /
COc1ccc(CCN2C(=S)N(C)C(=O)C2CC(=O)Nc2ccc(OC)cc2)cc1 (stereo not drawn) | / | / | 4.5µM* | / | /
O=C(COC(=O)Cn1cnc2ccccc21)Nc1ccc2c(c1)OCCO2 | -3% | 33 | 28µM* | -6% | 3%
CCOC(=O)N1CCN(C(=O)c2oc(=O)c3ccccc3c2-c2ccc(C)cc2)CC1 | 7% | ? | 0.014µM* | -8% | 8%
CC(c1ccccc1)N1C(=O)c2ccc(C(=O)NCc3ccco3)cc2C1=O (stereo not drawn) | 1% | 18 | ? | -4% | -5%
CC(C)c1ccc(C(=O)NC(=S)NCc2cccnc2)cc1 | -14% | ? | 28µM* | -13% | ?
COc1ccc(NC2=NCC(=O)N2c2ccccc2)c(OC)c1 | -1% | -94* | 3% | 2% | 13%
COc1cc(C=C2C(=O)c3ccccc3C2=O)cc(OC)c1OC | / | / | 1.6µM* | / | /
COc1ccc(OC)c(NC(=O)NC2(C(F)(F)F)Oc3ccccc3O2)c1 | -11% | 32 | 7.1µM* | -6% | -5%
Nc1ccccc1Nc1ccccc1 | -28% | 11 | ? | -23% | ?
CCc1ccc(NC(=O)CN2C(=O)C3(SCC(=O)N3c3ccccc3)c3ccccc32)cc1 (stereo not drawn) | / | / | / | / | -6%[46 µM]
Cn1c(=O)c2c(nc(SCc3cccnc3)n2Cc2ccc(F)cc2)n(C)c1=O | -9% | -5 | ? | 40µM* | 6%
CC(Nc1cc(N2CCN(C(=O)C(C)(C)C)CC2)ccc1[N+](=O)[O-])c1ccccc1 (stereo not drawn) | -6% | -8 | ? | -28% | ?
CCN(CC)c1ccc(/C=C(\C#N)C(=O)c2ccc(Br)cc2)cc1 | -1% | -20 | 11µM* | -12% | ?
C=CCN1C(=O)C(Cc2ccc(OCC)cc2)S/C1=N\N=C\c1cccs1 (stereo not drawn) | -6% | 13 | 4.5µM* | -13% | -23%
O=C(Nc1ccccn1)c1ccc2c(c1)S(=O)(=O)c1ccccc1C2=O | -4% | 62 | 16µM* | -16% | -18%
COC(=O)c1cccc(Oc2nc3c(c(=O)n(C)c(=O)n3C)n2C(C)C)c1 | 5% | -97* | 0% | -7% | -2%
Cc1ccc(NC(=S)NNc2ccc([N+](=O)[O-])cc2S(=O)(=O)Nc2ccccc2C(=O)O)cc1C | ? | -26 | ? | ? | 1%
O=[N+]([O-])c1nn(-c2ccc3c(c2)OCCO3)n(O)c1=NC1CCCCCC1 | -21% | 13 | 14µM* | -4% | ?
COc1ccc(CNC(=O)C(=O)NCC(c2cccs2)S(=O)(=O)c2ccc(C)cc2)cc1 (stereo not drawn) | / | / | / | / | 9%[46 µM]
Cc1ccc(C2=N/C(=C\N3CCCCC3)C(=O)O2)cc1 | -1% | -18 | ? | ? | 16%
